Assay outcomes as filed in PubChem.
Sampled rows, rich in hits. Any-hit rate of the full collection: about 2.4%.
Pol kappa inh: blocks human DNA polymerase kappa activity. Potency, µM (doses to about 107 µM), actives largely listed as inhibitors. actives 0.53% (n = 400,000). purified Pol kappa, fluorescent DNA synthesis assay, 10 min. Q9UBT6
Target sequence (Q9UBT6 whole entry, looked up): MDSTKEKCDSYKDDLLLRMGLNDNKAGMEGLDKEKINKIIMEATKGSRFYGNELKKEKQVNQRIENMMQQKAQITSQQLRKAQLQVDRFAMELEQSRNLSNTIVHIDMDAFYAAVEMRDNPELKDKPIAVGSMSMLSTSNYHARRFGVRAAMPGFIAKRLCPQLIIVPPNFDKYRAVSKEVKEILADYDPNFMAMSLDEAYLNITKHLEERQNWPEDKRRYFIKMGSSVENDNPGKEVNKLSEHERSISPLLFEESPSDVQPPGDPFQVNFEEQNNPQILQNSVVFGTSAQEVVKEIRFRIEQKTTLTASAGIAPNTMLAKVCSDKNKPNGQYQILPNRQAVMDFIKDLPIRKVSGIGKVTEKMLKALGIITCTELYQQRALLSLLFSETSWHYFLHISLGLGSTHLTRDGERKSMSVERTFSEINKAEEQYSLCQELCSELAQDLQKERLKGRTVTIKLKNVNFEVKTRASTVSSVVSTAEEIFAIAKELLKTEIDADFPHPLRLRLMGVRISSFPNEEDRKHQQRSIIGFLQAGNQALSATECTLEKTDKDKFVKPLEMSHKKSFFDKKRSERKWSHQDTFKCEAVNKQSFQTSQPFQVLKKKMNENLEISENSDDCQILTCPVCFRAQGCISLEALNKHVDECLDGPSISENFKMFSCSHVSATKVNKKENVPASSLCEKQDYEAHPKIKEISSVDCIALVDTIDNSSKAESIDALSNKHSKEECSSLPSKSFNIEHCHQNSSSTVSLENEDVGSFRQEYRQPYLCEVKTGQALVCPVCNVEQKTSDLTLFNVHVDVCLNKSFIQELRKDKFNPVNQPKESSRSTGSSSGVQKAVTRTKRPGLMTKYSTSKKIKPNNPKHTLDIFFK
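Activity was followed as the change in fluorescence between reads at 0 and 10 min after starting the reaction with 50 nM substrate. Beforehand, 10 nM polymerase had been preincubated with compound for 15 min at room temperature.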
Pol beta inh: DNA polymerase beta (human) inhibition; Pol beta primer extension/strand displacement, fluorescence kinetic; Potency, µM (top dose mostly 114 µM), hits mostly inhibitors; actives 1.3% (n = 340,000)
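Reaction started by 50 nM substrate onto compound-treated Pol beta (10 nM, 15 min preincubation, room temperature); plates read at 0 min and 10 min. Normalized concentration-effect data fitted by four-parameter Hill equation.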
TDP1 inh: TDP1 (human) enzyme inhibition. recombinant TDP1, AlphaScreen DNA substrate cleavage. Q9NUW8. actives 0.28% (n = 350,000). Potency, µM (top dose mostly 130 µM), actives largely listed as inhibitors; note: nearly all actives have a fitted effect of over 40% in size
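Enzyme-compound mixtures sat 15 min at room temperature, followed by a 5 min reaction with 15 nM final substrate and 10 min with AlphaScreen beads. Recombinant human Tdp1 was used at 1 nM final.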
Pol iota inh: DNA polymerase iota (human) inhibition; Pol iota fluorescent replication assay, 10 min; actives 1% (n = 390,000); Q9UNA4; Potency, µM (doses to about 115 µM), usual class: inhibitors; AID 588590
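Pol iota at 10 nM preincubated 15 min with compounds at room temperature; reaction started with fluorescent substrate, 50 nM final. Fluorescence read kinetically at 0 and 10 min; buffer-only wells as negative control.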
Pol eta inh: blocks human DNA polymerase eta activity. AID 588591. recombinant Pol eta, fluorescent DNA replication assay. actives 1.2% (n = 390,000). Potency, µM (highest dose often 114 µM), usual class: inhibitors
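Pol eta at 10 nM preincubated with compounds 15 min at room temperature; reaction started with fluorescent substrate (50 nM final) and read kinetically at 0 and 10 min.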
Of the large screens only hits and unclear results are named; the others gave an inactive call. Calls come from the whole dose curve; as a rule, active = well fitted curve in the direction sought with a large enough effect; inconclusive = small, poorly fitted or top-dose-only effect, or another doubt; inactive = no such curve, though single readings can be large; an effect the other way counts as inactive or inconclusive.

CC(C)N(C)C1=CC(=O)C(N(C)C(C)C)=CC1=O	Pol kappa inh inconclusive, Pol iota inh 44.7µM (no result: Pol beta inh, TDP1 inh)
Cc1ccc(S(=O)(=O)N2CCN(C(=O)c3ccccc3)CC2)cc1	none
Nc1c(C(=O)NCCc2ccccc2)nnn1CC(=O)Nc1ccc(Cl)cc1	Pol beta inh inconclusive, Pol iota inh 79.4µM
O=C(/C=C/c1ccccc1)c1ccccc1	Pol iota inh 22µM, Pol eta inh inconclusive
Cc1cccc(-n2c(C)cc(/C=C3/C(=N)N4C(c5ccccc5)=CSC4=NC3=O)c2C)c1	none
O=C1CCCC2=C1C(c1ccccc1Cl)N=C(Nc1nc3ccccc3o1)N2 (centres undefined)	none (no result: Pol kappa inh, Pol beta inh, Pol iota inh, Pol eta inh)
Cn1c(SCC(=O)Nc2sc3c(c2C#N)CCC3)nnc1C1COc2ccccc2O1 (centres undefined)	Pol beta inh 1.78µM, Pol iota inh inconclusive, Pol eta inh inconclusive
O=C(CCn1c(=O)c2ccccc2n(CC(=O)Nc2cccc(F)c2)c1=O)NCCc1ccccc1	none
O=C(CSc1ncc(S(=O)(=O)c2ccc(Cl)cc2)c(=O)[nH]1)Nc1ccc2c(c1)OCCO2	Pol beta inh inconclusive
Cc1ccc(S(=O)(=O)N(C)C)cc1NC(=O)c1cc(-c2ccco2)nc2ccccc12	Pol kappa inh inconclusive, Pol iota inh 20µM, Pol eta inh inconclusive
COc1ccc(C(=O)NCC(=O)OCC(=O)c2cccc3ccccc23)cc1	none (no result: Pol beta inh, Pol eta inh)
COc1cc([N+](=O)[O-])ccc1NC(=O)Nc1cnccn1	Pol eta inh 79µM
COc1ccc(NCc2ccc([N+](=O)[O-])s2)c(OC)c1	Pol beta inh 22µM, Pol eta inh inconclusive
COCCn1c(C)cc(C(=O)COC(=O)c2ccc([N+](=O)[O-])o2)c1C	Pol beta inh inconclusive, Pol iota inh inconclusive, Pol eta inh 79µM
Cc1ccc(NC(=O)c2cc(-c3ccco3)nc3ccccc23)cc1S(=O)(=O)N1CCOCC1	Pol beta inh 14µM, Pol iota inh 16µM, Pol eta inh inconclusive
Cc1cc(C)c2c(n1)NCCC2	none (no result: Pol beta inh, TDP1 inh, Pol eta inh)
COC(=O)CC1c2ccccc2C=C(C2CC2)N1C(=O)OC (centres undefined)	none (no result: Pol kappa inh, Pol beta inh, Pol iota inh, Pol eta inh)
CN(Cc1ccccc1)c1ccc2cc(S(=O)(=O)N3CCCCC3)ccc2n1	none
CCOC(=O)c1ccc(NS(=O)(=O)c2ccc(SC)cc2)cc1	Pol iota inh 79µM
CCCCn1c(SCC(=O)c2ccc(O)c(O)c2)nc2ccsc2c1=O	Pol beta inh inconclusive, Pol iota inh inconclusive, Pol eta inh 8.91µM
CCOc1ccccc1-c1c2cc(O)c(=O)cc-2oc2cc(O)c(O)cc12	Pol kappa inh 14µM, Pol beta inh 1.6µM, Pol eta inh 28µM (no result: Pol iota inh)
CC(=O)c1cccc(NC(=O)CCc2nc3cccnc3n2Cc2cccs2)c1	none
Cc1cc2c(=O)c(C(=O)c3ccncc3)cn(CC(=O)Nc3cccc(C)c3C)c2cc1C	Pol beta inh 39.8µM, Pol iota inh inconclusive
CC(=O)c1ccc(NC(=O)c2ccc([N+](=O)[O-])o2)cc1	Pol iota inh inconclusive
O=C(OCC#CCSc1nnc(-c2cccc3ccccc23)o1)c1cccc(F)c1	none (no result: Pol kappa inh, Pol beta inh, Pol iota inh, Pol eta inh)
O=C(NN=C1CCN(Cc2ccccc2)CC1)c1cc2ccccc2cc1O	Pol kappa inh inconclusive, Pol iota inh 79µM, Pol eta inh inconclusive
CSc1ccc(CCNC(=O)CSc2ccsc2[N+](=O)[O-])cc1	Pol kappa inh inconclusive, Pol iota inh inconclusive, Pol eta inh inconclusive
CCCCNC(=O)[C@@H]1CC=C[C@@H]2CCN(Cc3ccc(OC)c(OC)c3)C(=O)[C@@H]21	none (no result: Pol beta inh, TDP1 inh, Pol eta inh)
CC(C)C[C@H](NC(=O)[C@H](Cc1ccccc1)NC(=O)[C@@H]1CCCN1C(=O)[C@H](CC(=O)O)NC(=O)[C@@H]1CCC(=O)N1)C(=O)N[C@@H](CCCN=C(N)N)C(=O)N[C@@H](Cc1ccccc1)C(N)=O	none (no result: Pol beta inh, Pol iota inh, Pol eta inh)
Cc1cc(C)c(S(=O)(=O)/N=C2\C=C(NS(=O)(=O)c3ccccc3)C(=O)c3ccccc32)c(C)c1	Pol iota inh inconclusive (no result: TDP1 inh)
O=c1cc(C(O)C[N+](=O)[O-])occ1OCc1ccccc1 (centres undefined)	Pol kappa inh inconclusive, Pol iota inh 25µM (no result: Pol beta inh, TDP1 inh)
CCc1ccc(NS(=O)(=O)c2[nH]ncc2C(=O)OC)cc1	Pol beta inh inconclusive, Pol iota inh 79.4µM
COc1cc2cc(Oc3ccc4ccc(=O)oc4c3)c(=O)oc2cc1O[C@@H]1O[C@H](CO)[C@@H](O)[C@H](O)[C@H]1O	Pol kappa inh 44.7µM, TDP1 inh 25.1µM, Pol iota inh 50.1µM, Pol eta inh 8.91µM (no result: Pol beta inh)
Cc1cc(C)n(-c2nc(NC(C)C)nc(NC(C)(C)C)n2)n1	none (no result: Pol beta inh, Pol eta inh)
COC(=O)c1c(C)oc2ccc(N(C(=O)Oc3ccccc3)S(=O)(=O)c3ccc(Cl)c([N+](=O)[O-])c3)cc12	Pol beta inh 22.4µM, Pol iota inh 44.7µM, Pol eta inh inconclusive
Cc1ccc(NC(=O)Nc2ccc(S(N)(=O)=O)cc2)cc1	none
CCN1/C(=C/C=C/c2oc3ccc4ccccc4c3[n+]2CC)Oc2ccc3ccccc3c21	Pol kappa inh 44.7µM, Pol beta inh 6.31µM, Pol iota inh 79.4µM, Pol eta inh 31.6µM (no result: TDP1 inh)
CCCC1=NN2C(=N)/C(=C\c3cc(C)n(-c4cccc(C)c4)c3C)C(=O)N=C2S1	Pol iota inh inconclusive
COc1cc(/C=N/NC(=O)c2cccnc2)ccc1OCC(=O)Nc1ccc(C)cc1	Pol kappa inh inconclusive, Pol beta inh 13µM, TDP1 inh inconclusive, Pol iota inh inconclusive, Pol eta inh inconclusive
Cc1ccc(CNC(=O)c2c(-c3cccc(Br)c3)noc2C)o1	none
[O-][n+]1cccc2cccc(O)c21	none (no result: Pol beta inh, TDP1 inh)
CCc1ccc2ncc3c(-c4ccc(C)cc4)nn(CC(=O)Nc4ccc(C)cc4)c3c2c1	none
Cc1ccn2c(=O)nc(SCC(=O)OCc3ccccc3)nc2c1	Pol kappa inh inconclusive, Pol iota inh 45µM, Pol eta inh 50µM (no result: Pol beta inh, TDP1 inh)
COCCn1c(C)cc(C(=O)COC(=O)c2cccc(O)c2)c1C	none
CC1(OC(=O)C2CCCC2)C(=O)C=C2C=C(c3ccsc3)N(c3cccc(C#N)c3)C=C2C1=O (centres undefined)	none (no result: Pol kappa inh, Pol beta inh, Pol iota inh, Pol eta inh)
CCN(CC)S(=O)(=O)c1cccc(C(=O)N/N=C/c2c(C)nn(-c3ccccc3)c2Cl)c1	Pol beta inh 14µM
Cc1ccc2nc(/C(C#N)=C/c3ccc(-c4ccc(F)cc4F)o3)[nH]c2c1	Pol beta inh inconclusive, Pol eta inh inconclusive
COc1ccc2cc3cc(C(=O)NCc4ccco4)oc3nc2c1	Pol kappa inh inconclusive, Pol beta inh 22µM, TDP1 inh 50µM, Pol iota inh inconclusive, Pol eta inh 16µM
C=CCn1c(SCC(=O)c2ccc(CNC(C)=O)o2)nc2ccccc2c1=O	Pol kappa inh inconclusive, Pol beta inh inconclusive, Pol iota inh 16µM, Pol eta inh inconclusive
COc1ccc(Sc2ccccc2CN(C)C)cc1OC	none
CC(=O)Nc1cc(C(=O)Nc2ccc3c(c2)N(C)C(=O)c2ccccc2S3)ccc1C	none
Cc1cc(=O)oc2cc(OCC(=O)N/N=C/c3cc([N+](=O)[O-])ccc3O)ccc12	Pol beta inh 32µM, TDP1 inh inconclusive, Pol iota inh inconclusive, Pol eta inh inconclusive
CC1=C(C(=O)Nc2ccccc2)C(c2ccccn2)n2ncnc2N1 (centres undefined)	none
COc1cc(/C=C/c2ccnc3ccccc23)ccc1N(C)C	none (no result: Pol beta inh, TDP1 inh, Pol eta inh)
CCN(C(=O)CCS(=O)(=O)c1cc(Br)cc2c1N(C(=O)C1CC1)CC2)c1cccc(C)c1	none
COc1cc(/C=N/NC(=O)c2cc(-c3ccc4c(c3)OCO4)n[nH]2)ccc1O	Pol kappa inh 79µM, Pol beta inh 8.9µM, Pol iota inh inconclusive, Pol eta inh inconclusive
COc1ccc2c(c1)c(CC(=O)NCc1cc([N+](=O)[O-])ccc1O)c(C)n2C(=O)c1ccc(Cl)cc1	Pol beta inh 39.8µM, Pol iota inh inconclusive, Pol eta inh 44.7µM
